# Assay outcomes as filed in PubChem.
# HIF-2a block: inhibitors of HIF-2a; 786-0 RCC cells HIF-2a reporter, luciferase luminescence, overnight; AID 624352; 0.72% of 360,000 active; inhibition, % at 18.8 µM;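 active = inhibition of the luminescence signal of 40% or more relative to plate controls, in a single-dose primary screen at 18.75 µM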
# KKLEB tox: CF airway cell cytotoxicity counter-screen; activity change (cytotoxicity), % at 5 µM; 0.36% of 360,000 active; AID 602141; KKLEB CF airway cells viability, ATPlite luminescence, overnight; active compounds read low; cells stimulated with P. aeruginosa culture filtrate;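 active = corrected activity change at or below -50% at 5 µM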
# CF NFkB inh: inhibitors of cystic fibrosis induced NF-kB | KKLEB NF-kB-GFP reporter, PAF-induced, GFP fluorescence overnight | inhibition, % at 5 µM | 0.86% of 360,000 active | AID 588850;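 active = at least 50% inhibition at 5 µM, scaled per plate between neutral and stimulator controls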;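 also: PAF is a Pseudomonas aeruginosa culture filtrate used as stimulus; plate controls were PAF-stimulated DMSO wells for no effect and unstimulated DMSO wells for full effect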
# Peg3 prom inh-1: Peg3 promoter activity inhibition; HeLa PEG-Prom luciferase reporter, luminescence, overnight; inhibition, % at 20 µM; 1.7% of 360,000 active; AID 588405;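 active = inhibition of at least 50% at 20 µM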
# TROY NFkB inh: blocks TROY-dependent signaling in reporter cells | Q293 LMP1-TROYcd NF-kB luciferase reporter, 4 h | inhibition, % at 10 µM | 0.98% of 360,000 active | AID 1347056;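 active = compounds whose plate-normalised and pattern-corrected inhibition of the luciferase reporter signal at the single screening dose is 50% or more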
# TWEAK-Fn14 inh: blocks TWEAK-Fn14 interaction in a reporter cell assay | 2% of 360,000 active | TWEAK-stimulated Fn14 reporter cells, luciferase luminescence, 8 h | inhibition, % at 10 µM | AID 1159606; in the data active = inhibition above about 50%
# Peg3 prom inh-2: confirmation of Peg3 promoter inhibitors; AID 602417; inhibition, % at 20 µM; HeLa PEG-Prom luciferase reporter, luminescence, overnight; 84% of 1,300 active; shares compounds with Peg3 prom inh-1;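 active = at 20 µM dose, 40% or more inhibition averaged across four replicates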
# Active calls of the source: *; · = no result given. Compounds with a hit are over-represented: about 4% of the library has one in this group of screens.
SMILES,HIF-2a block,KKLEB tox,CF NFkB inh,Peg3 prom inh-1,TROY NFkB inh,TWEAK-Fn14 inh,Peg3 prom inh-2
Cc1cc(CSc2ccccc2)ccc1NC(=O)c1ccc(Br)cc1,7,11,-11,54*,-9,5,23
COc1ccc(-c2nn(CCC#N)cc2C(=O)Nc2cccc(C(=O)O)c2)cc1[N+](=O)[O-],10,3,1,-99,3,26,·
CC(C)(C)OC(=O)[C@H](Cc1ccccc1)NC(=O)c1[nH]cnc1C(=O)Nc1ccc(Cl)cc1,-1,-2,16,85*,-3,-11,29
CCc1ccc(NC(=O)CSc2nc(CSc3ccc(C)cc3)cc(=O)[nH]2)cc1,2,13,7,-3,8,-37,·
COc1ccc2nc(Nc3nc(CSc4nnnn4-c4ccccc4)cc(=O)[nH]3)nc(C)c2c1,5,-46,23,74*,23,57*,44*
COc1ccc(CCn2c(=N)c(C(=O)NC3CCCC3)cc3c(=O)n4cccc(C)c4nc32)cc1,-10,-3,-19,99*,-1,-8,64*
O=C(Nc1ccccc1)Nc1ccc(Br)cc1F,-304,27,-5,-347,-84,-15,·
O=C(Nc1ccccc1)C1=C[C@@H](c2ccccc2)C[C@@H](OCc2ccc(CO)cc2)O1,-192,5,0,-116,-48,-86,·
COc1ccc(N=CC2=C(O)c3ccccc3C2=O)cc1,7,-51*,-10,75*,74*,98*,-3
COc1ccc(-n2c(O)c(/C=N/Nc3nc(C)cc(C)n3)c3ccccc3c2=O)cc1OC,23,-5,20,56*,-50,19,45*
COC(=O)c1ccc(OCC2c3cc(OC)c(OC)cc3CCN2C(=O)c2ccco2)cc1 (stereo not given),0,-23,14,60*,24,6,45*
Cc1ccc(S(=O)(=O)NC(=O)NN2CC3CCCC3C2)cc1 (stereo not given),5,-7,14,-19,-20,-7,·
CCOc1cc(CNCC(C)C)cc(Cl)c1OCc1ccccc1,7,-3,8,9,-10,6,·
COc1ccc(CCNC(=O)c2cc3c(=O)n4ccccc4nc3n(CCCN3CCOCC3)c2=N)cc1,17,-12,21,14,-11,-3,·
Cc1nc(N2CCN(c3ccccn3)CC2)c2c(C)c(C(=O)Nc3ccccc3F)sc2n1,-12,-35,47,73*,0,25,66*
Cc1nc(Nc2ccc(Cl)cc2)c2nnn(Cc3ccccc3)c2n1,2,-16,13,12,26,27,·
Cc1cc(C)nc(SC2=CS(=O)(=O)c3ccccc32)n1,-4,-4,30,34,15,53*,·
CCCN1CCc2c(sc(NC(=O)c3ccc(S(=O)(=O)N4CCN(C(=O)OCC)CC4)cc3)c2C(N)=O)C1,22,-12,-11,65*,1,0,58*
O=c1cc(-c2ccc(O)cc2)oc2ccc3ccccc3c12,72*,-61*,-262,67*,88*,102*,75*
CC1=NOC(=O)/C1=C\c1ccc(-c2ccccc2Br)o1,49*,-20,58*,93*,68*,96*,99*
CCCN(C(=O)c1cc(CC)c(C)s1)c1c(N)n(Cc2ccccc2)c(=O)[nH]c1=O,17,-8,10,6,-11,-8,·
O=C(Nc1nccs1)c1cc2c(s1)CCCCC2,51*,-54*,-11,58*,78*,100*,16
COc1ccc(C(O)(CCC(C)C)C(CN2CCOCC2)c2ccccc2)cc1 (stereo not given),10,-4,11,59*,1,6,47*
CCc1nnc(SCC(=O)Nc2ccccc2)n1CC1CCCO1 (stereo not given),10,1,-12,13,-30,-7,·
COc1cc(CC(=O)OCC(=O)NCc2ccco2)cc(OC)c1OC,13,-12,2,13,3,5,·
SMILES,HIF-2a block,KKLEB tox,CF NFkB inh,Peg3 prom inh-1,TROY NFkB inh,TWEAK-Fn14 inh,Peg3 prom inh-2
Cc1cc(C2=NNC(=NC3CC3)SC2)c(C)n1-c1ccccc1F,89*,-58*,-16,104*,89*,104*,98*
Cc1ccc(S(=O)(=O)N2CCC[C@H]2C(=O)Nc2ccc(F)cc2C)cc1,17,10,1,1,11,20,·
CCCC(=O)Nc1nc(C)c(-c2csc(Nc3ccc(Cl)cc3)n2)s1,3,-4,34,1,-21,-10,·
COc1ccc(-c2nc(NC(=O)c3[nH]c(C)c(C(C)=O)c3C)sc2C)cc1,-16,-7,-25,0,-7,-9,·
CCC(C)(C)c1ccc(Oc2ccc(N)cc2)cc1,88*,4,-28,72*,89*,101*,91*
COc1ccccc1CNC(=O)c1c(N)n(CCCN2CCOCC2)c2nc3ccccc3nc12,-51,-2,-6,60*,-13,25,85*
CCCCCCC=C1CCC(CN2CCCC2)C1=O (stereo not given),-7,-4,-12,102*,-8,26,77*
CN(C)CCNC(=O)/C(=C/c1ccc(-c2ccc(Cl)cc2)o1)NC(=O)c1ccccc1,8,-18,30,100*,-14,-23,97*
COc1ccc(CCNc2ccc(C(CC(N)=O)NC(=O)c3ccc(Br)cc3)cc2[N+](=O)[O-])cc1 (stereo not given),20,-19,6,69*,25,-34,19
Cc1ccc([N+](=O)[O-])cc1N=Nc1c(C)[nH]n(C(N)=S)c1=O,6,5,-12,-4,0,-4,·
Cc1ccc(NC2=CC(=O)CC(C)(C)C2)cc1C,-2,-6,21,-1,-26,-12,·
CCC(C)(C(=O)Nc1ccc(OC)cc1)N(C)C(=O)Cn1nnnc1N (stereo not given),5,2,5,5,5,-9,·
CN(C)CCc1cc2c(c3c1ccc1ccccc13)OCO2,34,-3,-38,93*,-19,-12,93*
O=c1c2c3c(sc2nc(N2CCNCC2)n1CCc1ccccc1)CCCCC3,-19,-16,7,105*,-60,-26,96*
O=C(O)c1ccc(CN2C(=O)c3cccc4c([N+](=O)[O-])ccc(c34)C2=O)cc1,-9,13,15,103*,71*,53*,90*
COc1ccc(CCNC(=O)c2cc3c(=O)n4ccccc4nc3n(C3CCCCC3)c2=N)cc1,7,-29,22,88*,9,-14,54*
